Laboratory results reported in PubChem BioAssay AID2279 (Southern Research Specialized Biocontainment Screening …, 2010).
Entries with a potency or affinity are not part of this list. Active and inactive are the calls of the source. No rule for the calls is given here.

Experiment: HIV-1 Env-mediated cell fusion inhibitors, dose response, CCR5-tropic Env (AID 2279)
Conditions: CCR5-tropic HIV-1 Env, reporter read-out; series mostly up to 50 µM

outcome, inactive:
CCc1nnc(NS(=O)(=O)c2ccc(N/C=C(\C=O)c3nc4cc(Cl)ccc4o3)cc2)s1
COc1ccc(-c2csc(NC(=O)CSc3nc(C)nc4sc(C(=O)O)c(C)c34)n2)cc1
O=C(O)COc1ccc(/C=N/NC(=O)c2ccc(-c3csc(Nc4ccc(Cl)cc4)n3)cc2)cc1
COc1ccc(-c2coc3c(C)c4oc(=O)c(CCC(=O)O)c(C)c4cc23)cc1
CC1=C(C(=O)Nc2ccccc2)C(c2ccc(Cl)cc2)n2c(s/c(=C/c3cccc(OCC(=O)O)c3)c2=O)=N1 (centres undefined)
CC(c1ccccc1)N1C(=O)c2ccc(C(=O)Nc3ccc(Br)cc3C(=O)O)cc2C1=O (centres undefined)
C=CC#CC[N+]1(CC#Cc2ccccc2)CCOCC1
CCOC(=O)c1c(N2C(=O)Nc3cc(Cl)c(Cl)cc3N2O)sc2c1CCCCC2
COc1cc(/C=C2\C(=N)N3N=C(S(C)(=O)=O)SC3=NC2=O)ccc1OC(=O)c1ccco1
O=C(NN1C(=O)/C(=C\c2ccc(O)c([N+](=O)[O-])c2)SC1=S)c1ccccc1Cl
CCS(=O)(=O)C1=NSC2=NC(=O)/C(=C\c3ccc(OS(=O)(=O)c4ccccc4)c(OC)c3)C(=N)N21
CCOC(=O)C1=C(C)N=c2s/c(=C\c3ccc(OCC(=O)O)c(OC)c3)c(=O)n2C1c1ccc(OC)cc1 (centres undefined)
O=C1N=c2ccc(Br)cc2=C1c1sc(=S)n(NS(=O)(=O)c2ccccc2)c1O
COc1ccc(N=C2S/C(=C\c3ccc(OCC(=O)O)cc3)C(=O)N2CCc2c[nH]c3ccccc23)cc1
